Reference: PubChem BioAssay (NCI)
The panel holds about 83,000 compounds, 20% with a hit somewhere; the sample as a whole holds those more often.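 Compound tested at a single concentration for 48 hours in 96-well plates; a percent growth value below 10 was scored as active.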 Unmarked numbers belong to inactive results. Active and inactive are the calls of the source.

The compounds below were run on HL-60(TB) leukemia (assay: NCI-60 one-dose screen, 48 h (100 = growth as untreated, 0 = no growth, -100 = all killed)). Settings: 10 µM unless noted.

SMILES | growth
O=C(Nc1ccc(-n2ccc3c(NC(=O)c4ccccc4)ncnc32)cc1)c1ccc(Cl)c(C(F)(F)F)c1 | 34.6%
N#Cc1c(-c2cccc(Cl)c2)cc(-c2cccc(F)c2)[nH]c1=O | -58.3% (active)
COc1cc(-c2cc(/C=C3\C(=O)Nc4ccc(Cl)cc43)[nH]n2)cc(OC)c1OC | -26% (active)
C=C1CC[C@H](C(C)C)[C@@H]2[C@H]1[C@H]1CC(=C)[C@@H](O)CC[C@@](C)(O)[C@@H]2O1 | 103%
COc1ccccc1CNCCN1C(=O)c2ccc3c4c(ccc(c24)C1=O)C(=O)N(CCNCc1ccccc1OC)C3=O | -71.8% (active)
COC(=O)/C=C1/CCC2C3CCC4=CC(=O)C(Br)CC4(C)C3C(=O)CC12C (configuration not stated) | 75.1%
COc1ccc2c(c1)c(CC(=O)NCCOCCOCC(=O)Nc1ccc(OC)c(C(N)=O)c1O)c(C)n2C(=O)c1ccc(Cl)cc1 | 107%
C(=Nc1ccc(-c2ccc(N=Cc3ccccc3)cc2)cc1)c1ccccc1 | 107%
C/C(=C/CCC(C)[C@@H]1CC[C@]2(C)C3=C(CC[C@@]12C)[C@@]1(C)CCC(=O)C(C)(C)[C@@H]1CC3)C(=O)O (some centres not stated) | -58.8% (active)
COc1ccc(N)c(-c2cc3c(c4c2[nH]c2ccc(OC)cc24)CCCC3)c1 | 78.8%
COc1ccc(SC2c3ccc(O)cc3Oc3nc(N)c(C#N)c(N)c32)cc1 (configuration not stated) | 46.9%
O=C1c2c(c3c4ccccc4n(CCCCCCN4CCOCC4)c3c3[nH]c4ccccc4c23)C(=O)N1O | 77.7%
